Bioassay records as filed in PubChem.
MCF10A rereplic – DNA re-replication induction in MCF 10a cells | MCF 10A DNA re-replication, Hoechst nuclear intensity, 48 h | Potency, µM (doses to about 46.1 µM), without a hit: top-dose activity, positive = re-replication, usual class: activators | 350,000 compounds, 2.9% hits | AID 624296; also: % of control where 0% means no effect; nearly all actives have a fitted effect of over 50% in size
KB-3-1 cytotox – KB-3-1 parental cell cytotoxicity | 400,000 compounds, 1.4% hits | AID 1347075 | KB-3-1 viability, CellTiter-Glo ATP luminescence, 72 h | Potency, µM (top dose mostly 46.1 µM), most hits filed as cytotoxic; also: % is scaled to controls: 0 for no effect and ±100 for the full control effect; nearly all actives have a fitted effect of over 60% in size
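Cytotoxicity in the drug-sensitive parental line KB-3-1 was scored as loss of CellTiter-Glo luminescence following 72 h incubation with compound. Values come from curve fitting of normalized concentration-response data.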
SW480 rereplic – inducers of DNA re-replication in SW480 colon cancer cells | SW480 DNA re-replication, Hoechst DNA content imaging, 48 h | Potency, µM (doses to about 46.1 µM), without a hit: top-dose re-replication activation, actives largely listed as activators | 340,000 compounds, 1.8% hits; also: % of control where 0% means no effect; nearly all actives have a fitted effect of over 55% in size
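Image-based read-out: total Hoechst fluorescence of nuclei (405 nm excitation, 500-530 nm emission), with hits raising the fraction of high-intensity nuclei. SW480 colon cells incubated 48 hr with compounds at 37 C.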
KB-V1 cytotox – KB-V1 MDR subline cytotoxicity; Potency, µM (top dose mostly 46.1 µM), usual class: cytotoxic; KB-V1 MDR cells viability, CellTiter-Glo, 72 h; 400,000 compounds, 3.4% hits; also: % is scaled to controls: 0 for no effect and ±100 for the full control effect; nearly all actives have a fitted effect of over 60% in size
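KB-V1 cells (P-gp-expressing MDR subline of KB-3-1) in phenol-red-free DMEM with 10% FBS were exposed to library compounds over a concentration series for 72 h at 37 degrees C. Viability read by CellTiter-Glo luminescence; concentration-effect curves fitted after normalization.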
HT1080NT lethal – kills 2HG-producing HT-1080-NT fibrosarcoma cells. HT-1080-NT fibrosarcoma viability, CellTiter-Glo ATP luminescence, 48 h. Potency, µM (top dose mostly 46.1 µM), for inactives: at the top dose activity, negative = less viability, hits mostly cytotoxic. 360,000 compounds, 1.6% hits;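 also: NT is the 2HG producing partner of a matched IDH1 knockdown line; 0% = DMSO-treated cells and -100% = media-only wells without cells; nearly all actives have a fitted effect of over 55% in size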
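750 cells/well, RPMI + 5% FBS; 2 h settle, compound pin-transfer, 48 h at 37 degrees C. CellTiter-Glo 10 min RT, luminescence. Normalized to DMSO and media-only wells.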
HT1080 IDH1KD tx – HT-1080 IDH1 knockdown cell toxicity (counter line); HT-1080 IDH1 knockdown viability, ATP luminescence, 48 h; Potency, µM (highest dose often 46.1 µM), without a hit: top-dose activity, negative = toxicity, actives largely listed as cytotoxic; 360,000 compounds, 2% hits;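 also: 0% = DMSO wells and -100% = cell-free medium wells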
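Knockdown cells (IDH1KD HT-1080) received compounds 2 h after plating at 750 cells/well and were kept 48 h at 37 °C in 5% FBS RPMI. A CellTiter-Glo luminescence read gave % activity for curve fitting.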
* = called active by the depositor; i = inactive; ? = inconclusive; . = no result given; ! = not confirmed by another sample; [ ] = dose if it differs, or a comment. Only some compounds are listed: those with a hit (about 7.9% of all), similar ones and a draw of the others. Calls follow the shape of the dose curve; as a rule, active = well fitted curve in the direction sought with a large enough effect; inconclusive = small, poorly fitted or top-dose-only effect, or another doubt; inactive = no such curve, though single readings can be large; an effect the other way counts as inactive or inconclusive. Potency is read from the fitted curve at half-maximal effect.

SMILES	MCF10A rereplic	KB-3-1 cytotox	SW480 rereplic	KB-V1 cytotox	HT1080NT lethal	HT1080 IDH1KD tx
N#C/C(C(=O)NCc1ccco1)=C1/SC(Cc2ccc(F)cc2)C(=O)N1c1ccccc1 (stereo not given)	7%	i	-7%	i	-2%	-2%
COc1ccc(-c2cc3ccccc3cn2)cc1	6%	i	-3%	i	4%	8%
Cc1nc(NC(=S)NC(=O)c2cccs2)ccc1Br	-2%	?	-222%	?	-4%	1%
O=C(Nc1ccc(Cl)cn1)c1ccc2c(Cl)c3c(nc2c1)CCC3	3%	i	21%	i	23%	14%
CCN(Cc1nc(-c2ccc(OC)cc2)no1)C(=O)c1ccoc1C	1%	?	-15%	i	1%	4%
COc1ccc(C(C)C)cc1S(=O)(=O)n1cnc(C)c1	?	i	21µM*	i	?	?
CCN(CC)S(=O)(=O)c1cccc(C(=O)Nc2cccc(C)c2)c1	9%	i	3%	?	-16%	-9%
O=C(O)c1ccc(S(=O)(=O)N2CCCCCCC2)cc1	.	i	.	i	5%	-2%
COc1ccc(N2CCN(C(=O)COc3ccc(S(=O)(=O)N4CCOCC4)cc3C)CC2)cc1	7%	i	1%	?	-7%	-12%
O=C(N/N=C\c1c(O)ccc2ccccc12)c1cncc(Br)c1	15µM*	2.9µM*	?	?	?	1µM*
COc1ccc2nc(SCC(=O)N(C)C3CCCCC3)[nH]c2c1	0%	i	2%	21µM*	4%	2%
O=C1C(O)=C(O)C(=O)c2ccccc21	?	i	?	i	-20%	-17%
Cc1ccccc1C1c2[nH]c3ccccc3c2C[C@H]2C(=O)N(c3ccccc3C(=O)NCCN3CCOCC3)C(=O)N12 (stereo not given in full)	?	i	-4%	i	-3%	-2%
Cc1cc(C)c2c(C)nn(C3CCCCC3)c2n1	-2%	i	-7%	i	-3%[9.24 µM]	1%
Cc1ccc2c(n1)sc1c(-c3ccccc3)c(C#N)c(N)nc12	5µM*	i	7.3µM*	i	-25%	-21%
CCC(C(=O)OCC(=O)N1CCN(S(=O)(=O)c2ccc(C)cc2C)CC1)c1ccccc1 (stereo not given)	-2%	i	-8%	15µM*	2%	10%
CCc1ccc2c(c1)cc(CN(C(=S)Nc1cccc(C)c1)C1CC1)c1nnnn12	-5%	i	3%	i	-16%	4%
O=C(/C=C/c1ccc(Cl)cc1Cl)c1nc2ccccc2[nH]1	0%	i	?	i	?	?
Cc1nc(Cc2ccccc2)sc1CC#N	3%	i	-1%	i	1%	2%
Cc1ccc(Nc2nc(-c3cccnc3)nc3ccccc23)cc1	15µM*	?	9.2µM*	?	?	?
Clc1ccc2c(SCC3CO3)c3ccccc3nc2c1 (stereo not given)	?	?	?	16µM*	?	18µM*
O=C(CSc1nnnn1-c1ccc(Cl)cc1)Nc1cccnc1Cl	4%	i	-4%	16µM*	4%	21%
CCn1c(=O)cc(SCC(=O)NCc2ccco2)c2ccccc21	3.7µM*	26µM*	21µM*	?	7.9µM*	5µM*
CCCOc1ccc(-c2nn(-c3ccccc3)cc2/C=C2\SC(N)=NC2=O)cc1	4.6µM*	i	?	i	-10%	-8%
Cc1ccc(OCCOC(=O)c2cc(S(=O)(=O)N3CCCCC3)ccc2N2CCOCC2)cc1	13%	4.6µM*	?	2.9µM*	-1%	?
SMILES	MCF10A rereplic	KB-3-1 cytotox	SW480 rereplic	KB-V1 cytotox	HT1080NT lethal	HT1080 IDH1KD tx
NC(=O)CC(NC(=O)c1ccc(Br)cc1)c1ccc(NCCc2ccc(F)cc2)c([N+](=O)[O-])c1 (stereo not given)	30%	i	-4%	?	16%	7%
CC(C)OCCCn1c(=N)c(S(=O)(=O)c2ccccc2)cc2c(=O)n3ccccc3nc21	?	i	5%	i	6%	10%
O=C(COC(=O)c1cc(-c2ccccc2)nc2ccccc12)c1ccc(Br)cc1	.	i	.	i	.	.
COC(=O)c1cc(C(=O)c2ccccc2)n2c(=O)/c(=C\N(C)C)sc12	-9%	i	9%	i	-2%	-17%
CCn1c(-c2csc(C(C)C)c2)n[nH]c1=S	-5%	i	-2%	21µM*	0%	3%
Nc1nonc1-n1nnc(C(=O)N/N=C/c2ccccc2)c1CSc1ccccc1	?	i	?	i	-4%	-6%
Cc1ccc(OCCNc2ccc(S(=O)(=O)N3CCCC3)cn2)cc1	58%	i	21µM*	?	-21%	-24%
N#C/C(=C\c1ccc(-c2ccccc2)cc1)c1nc(-c2ccco2)cs1	23µM*	i	1%	i	22%	27%
COc1ccc(-c2csc(NC(=O)CSc3nnc(Nc4ccccc4C)s3)n2)cc1	?	i	5.8µM*	i	21µM*	21µM*
COc1ccc(NC(=O)NC2CCCCCCC2)c(OC)c1	-1%	i	1%	i	-8%	5%
Cc1cc(OCC(=O)N2CCC(C(=O)O)CC2)c2c(C)c(C)c(=O)oc2c1	-5%	i	-27%	i	12%	12%
COC(=O)c1cc(C(=O)OCC(=O)NNC(=O)c2cccs2)cc([N+](=O)[O-])c1	-10%	i	2.9µM*	i	-19%	?
CCCN(CC(=O)Nc1ccc(Cl)cc1Cl)C(=O)/C=C/c1ccco1	9.2µM*	?	-4%	?	?	?
CC1Cc2ccccc2N1C(=O)CO/N=C/c1ccccc1OC(F)F (stereo not given)	3%	i	16µM*	?	-2%	-19%
O=C(COC(=O)CCc1nc2ccccc2c(=O)[nH]1)Nc1ccc2c(c1)OCO2	-1%	i	-16%	i	1%	13%
O=C(COc1ccc([N+](=O)[O-])cc1)N(C1CCCCC1)C1CCS(=O)(=O)C1 (stereo not given)	3%	i	-521%	i	1%	-4%
CCOc1ccc(NC(=S)Nc2cc(-c3ccccc3)[nH]n2)cc1	-5%	i	4%	15µM*	-18%	-30%
